Measured values reported in PubChem BioAssay (NCATS).
Results filed as inconclusive are left out. Where a call stands in place of a potency, no number is given. Active and inactive are the calls of the source. Calls come from the whole dose curve; as a rule, active = well fitted inhibition curve with a large enough effect; inconclusive = small, poorly fitted or top-dose-only effect; inactive = flat fitted curve, though single readings scatter.

Each compound was assayed against Glutathione peroxidase 1 (Homo sapiens) (UniProt P07203) (assay: Primary qHTS Assay for Inhibitors of Recombinant Selenoprotein Glutathione Peroxidase 1 (GPX1) (AID 1845191; note: nearly all actives have a fitted effect of over 65% in size)). Settings: recombinant GPX1, GR-coupled NADPH fluorescence, 15 min; series mostly up to 48.8 µM.
Chain of Glutathione peroxidase 1 (Homo sapiens) (P07203 whole entry, looked up): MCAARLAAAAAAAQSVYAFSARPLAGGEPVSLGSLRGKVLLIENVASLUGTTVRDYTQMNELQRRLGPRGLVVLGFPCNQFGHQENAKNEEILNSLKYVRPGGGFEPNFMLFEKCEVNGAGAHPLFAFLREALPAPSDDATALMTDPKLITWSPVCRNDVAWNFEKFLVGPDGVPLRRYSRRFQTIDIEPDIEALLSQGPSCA
Outline: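 10 nM GPX1 + cpd, 30 min RT; start w/ 1 mM GSH, 0.5 mM cumene hydroperoxide, 0.5 mM NADPH, 100 nM GR, 0.01% BSA; buffer 50 mM Tris-HCl pH 7.5, 2 mM EDTA, 150 mM NaCl; Fl 340/450, 0 & 15 min.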

SMILES	Potency
CCCc1ccc(OCC(=O)N2CCN(C(=O)COc3ccc(CCC)cc3OC)CC2)c(OC)c1	inactive
O=C1NCCN1CCN1CCC(c2cn(-c3ccc(F)cc3)c3ccc(Cl)cc23)CC1	inactive
CC(C)Cc1ccc(C(C)C(=O)OCc2ccccn2)cc1 (stereo not given)	inactive
Cc1c(F)cc2c(=O)c(C(=O)O)cn3c2c1CCC3C (stereo not given)	inactive
CC(=O)/C=C/C=C1/C2CCC(C2)C1(C)C (stereo not given)	inactive
C/C(=C(/OCCOc1ccc(Cl)cc1)c1ccc(Cl)cc1Cl)n1ccnc1	inactive
NS(=O)(=O)c1cc(C(=O)NN2C[C@H]3[C@H]4CCC(C4)[C@H]3C2)ccc1Cl	inactive
Cc1cc(O)c2c(O)c3c(O)cccc3cc2c1	inactive
C[N+]1(C)CCC(OC(=O)C(O)(c2ccccc2)C2CCCC2)C1 (stereo not given)	inactive
C[C@H]1C[C@H]2[C@@H]3CCC4=CC(=O)C=C[C@]4(C)[C@H]3C(=O)C[C@]2(C)[C@@]1(O)C(=O)CO	inactive
OC(CCCN1CCCCC1)(c1ccccc1)c1ccccc1	inactive
CCCCC/C=C\C/C=C\CCCCCCCC(=O)NC(C)c1ccccc1 (stereo not given)	inactive
O=C(OCC(O)CO)c1ccccc1Nc1ccnc2c(C(F)(F)F)cccc12 (stereo not given)	inactive
CCCC(=O)O[C@]1(C(=O)CCl)[C@@H](C)C[C@H]2[C@@H]3CCC4=CC(=O)C=C[C@]4(C)[C@@]3(F)C(=O)C[C@@]21C	inactive
CO[C@@H]1[C@@H](O[C@@H]2O[C@H](C)[C@@H](O[C@H]3C[C@@](C)(O)[C@@H](O)[C@H](C)O3)[C@H](N(C)C)[C@H]2O)[C@@H](CC=O)C[C@@H](C)[C@@H](O[C@@H]2CC[C@H](N(C)C)[C@@H](C)O2)/C=C/C=C/C[C@@H](C)OC(=O)C[C@H]1OC(C)=O	inactive
